{"source": "PubChem BioAssay (NCATS)", "note": "Records with an inconclusive call do not appear. Entries that show only a call come without a potency. Calls of active or inactive are those of the source. The call rests on the fitted dose curve; in most records, active means well fitted curve in the direction sought with a large enough effect; inconclusive means small, poorly fitted or top-dose-only effect, or another doubt; inactive means no such curve, though single readings can be large; an effect the other way counts as inactive or inconclusive."}
{"test_system": "not listed separately", "assay": "Validation qHTS assay for inhibitors of Activation Induced Cytidine Deaminase (AID): UDG Counterscreen signal (AID 1347427)", "details": "biochemical UDG counterscreen, fluorescence signal; series mostly up to 115 µM", "procedure,_shortened": "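Counterscreen read of UDG activity (2 U/mL, 4/3x) in the FRET deamination format with AID (1 uM, 4/3x), DJC20/DJC23 substrates (250 nM, 4x), 4 h at room temperature. NaOH stop, fluorescence at 560 ex/665 em.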"}
{"smiles": "COc1cccc(OC)c1OCCNCC1CSc2ccccc2O1", "note": "(stereo not given)", "Potency": "inactive"}
{"smiles": "CN(C)CCC(c1ccc(Br)cc1)c1ccccn1", "note": "(stereo not given)", "Potency": "inactive"}
{"smiles": "O=c1oc(Cl)c(Cl)c2ccccc12", "Potency": "inactive"}
{"smiles": "N[C@@H](Cc1ccc(O)c(I)c1)C(=O)O", "Potency": "inactive"}
{"smiles": "N[C@@H](Cc1c[nH]c2ccccc12)C(=O)O", "Potency": "inactive"}
{"smiles": "COc1cc(C(O)CO)ccc1O", "note": "(stereo not given)", "Potency": "inactive"}
{"smiles": "C#CCn1c(=O)c2c(ncn2C)n(C)c1=O", "Potency": "inactive"}
{"smiles": "CC(C)Cn1c(=O)n(C)c(=O)c2[nH]cnc21", "Potency": "inactive"}
{"smiles": "CCCn1c(=O)c2[nH]c(C3CCCC3)nc2n(CCC)c1=O", "Potency": "inactive"}
{"smiles": "Cn1cc(C(F)(F)F)nc1-c1ccc(OCC(O)CNCCOc2ccc(O)c(C(N)=O)c2)cc1", "note": "(stereo not given)", "Potency": "inactive"}
{"smiles": "NCCC1CCCC(CCN)N1", "note": "(stereo not given)", "Potency": "inactive"}
{"smiles": "c1ccc(CN2CCC3(CCCc4ccccc43)CC2)cc1", "Potency": "inactive"}
{"smiles": "CC(=O)NCCc1c[nH]c2ccc(O)cc12", "Potency": "inactive"}
{"smiles": "Nc1ncnc2c1nc(Br)n2C1OC2COP(=O)(O)O[C@@H]2C1O", "note": "(stereo not given in full)", "Potency": "inactive"}
{"smiles": "O=C(O)Cc1c[nH]c2ccc(O)cc12", "Potency": "inactive"}
{"smiles": "Cn1c(=O)c2[nH]c(C3CCCC3)nc2n(C)c1=O", "Potency": "inactive"}
{"smiles": "CC1=C(/C=C/C(C)=C/C=C/C(C)=C\\C(=O)O)C(C)(C)CCC1", "Potency": "inactive"}
{"biological_target": "Single-stranded DNA cytosine deaminase (Homo sapiens) (UniProt Q9GZX7)", "sequence (Q9GZX7 whole entry, looked up)": "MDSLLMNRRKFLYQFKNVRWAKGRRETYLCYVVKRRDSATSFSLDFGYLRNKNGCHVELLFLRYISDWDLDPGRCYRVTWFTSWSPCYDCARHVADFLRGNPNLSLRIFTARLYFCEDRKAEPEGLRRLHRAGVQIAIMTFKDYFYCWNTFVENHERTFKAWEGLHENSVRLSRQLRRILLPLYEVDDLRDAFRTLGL", "assay": "Validation qHTS assay for inhibitors of Activation Induced Cytidine Deaminase (AID): AID signal (AID 1347429)", "details": "Recombinant AID, FRET ssDNA deamination with UDG, fluorescence; series mostly up to 115 µM", "procedure,_shortened": "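Fluorescence at 540 nm excitation and 590 nm emission reports ssDNA cytosine deamination by AID, with UDG in the same well. Compound-treated reactions ran 4 hr at room temperature with DJC20/DJC23 substrate, followed by 30 min NaOH treatment.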"}
{"smiles": "CC(N)(Cc1ccc(O)cc1)C(=O)O", "note": "(stereo not given)", "Potency": "inactive"}
{"smiles": "CC(C)NCC(O)COc1ccc(CC(N)=O)cc1", "note": "(stereo not given)", "Potency": "inactive"}
{"smiles": "NC(=O)CNCCC(c1ccccc1)c1ccccc1", "Potency": "inactive"}
{"smiles": "C[C@](Cc1ccc(O)c(O)c1)(NN)C(=O)O", "Potency": "inactive"}
{"smiles": "CC(O)C(O)[C@H]1CNc2nc(N)[nH]c(=O)c2N1", "note": "(stereo not given in full)", "Potency": "inactive"}
{"smiles": "Brc1c(Br)c(Br)c2[nH]cnc2c1Br", "Potency": "inactive"}
{"smiles": "COc1ccc(NC(=O)c2ccc(-c3ccc(-c4noc(C)n4)cc3C)cc2)cc1N1CCN(C)CC1", "Potency": "inactive"}
{"smiles": "NCC(O)C1CCCCCCC1", "note": "(stereo not given)", "Potency": "inactive"}
{"smiles": "COc1ccc(-c2cc3ncc(C)n3c(Nc3ncccc3C(N)=O)n2)cc1OC", "Potency": "inactive"}
{"smiles": "O[Si](CCCN1CCCCC1)(c1ccc(F)cc1)C1CCCCC1", "note": "(stereo not given)", "Potency": "inactive"}
{"smiles": "c1ccc2c(c1)CCC[C@H]2Nc1nc2ccccc2[nH]1", "Potency": "inactive"}
{"smiles": "N[C@@H](CCC(=O)N[C@H](CSN=O)C(=O)NCC(=O)O)C(=O)O", "Potency": "inactive"}
{"smiles": "COc1ccc2c(c1)c(CC(=O)O)c(C)n2Cc1ccc(Cl)cc1", "Potency": "inactive"}
{"smiles": "CCCCC[C@H](CC(=O)NO)C(=O)N[C@H](C(=O)N1CCC[C@H]1CO)C(C)C", "Potency": "inactive"}
{"smiles": "Nc1ccc2c3c(cccc13)C(=O)NC2=O", "Potency": "inactive"}
{"smiles": "CCCc1c(OCCCOc2ccc(OCC(=O)O)cc2)ccc(C(C)=O)c1O", "Potency": "inactive"}
{"smiles": "NC(C(=O)N[C@@H]1C(=O)N2C(C(=O)O)=C(Cl)CS[C@H]12)c1ccccc1", "note": "(stereo not given in full)", "Potency": "inactive"}
{"smiles": "CSC(N)=NCCC[C@H](N)C(=O)O", "Potency": "inactive"}
{"smiles": "CN1C2CCC1CC(OC(c1ccccc1)c1ccccc1)C2", "note": "(stereo not given)", "Potency": "inactive"}
{"smiles": "COc1cccc(OC)c1OCCNCC1CSc2ccccc2O1", "note": "(stereo not given)", "Potency": "inactive"}
{"smiles": "CN(C)CCC(c1ccc(Br)cc1)c1ccccn1", "note": "(stereo not given)", "Potency": "inactive"}
{"smiles": "O=c1oc(Cl)c(Cl)c2ccccc12", "Potency": "inactive"}
{"smiles": "N[C@@H](Cc1ccc(O)c(I)c1)C(=O)O", "Potency": "inactive"}
{"smiles": "N[C@@H](Cc1c[nH]c2ccccc12)C(=O)O", "Potency": "inactive"}
{"smiles": "COc1cc(C(O)CO)ccc1O", "note": "(stereo not given)", "Potency": "inactive"}
{"smiles": "C#CCn1c(=O)c2c(ncn2C)n(C)c1=O", "Potency": "inactive"}
{"smiles": "CC(C)Cn1c(=O)n(C)c(=O)c2[nH]cnc21", "Potency": "inactive"}
{"smiles": "CCCn1c(=O)c2[nH]c(C3CCCC3)nc2n(CCC)c1=O", "Potency": "inactive"}
{"smiles": "Cn1cc(C(F)(F)F)nc1-c1ccc(OCC(O)CNCCOc2ccc(O)c(C(N)=O)c2)cc1", "note": "(stereo not given)", "Potency": "inactive"}
{"smiles": "NCCC1CCCC(CCN)N1", "note": "(stereo not given)", "Potency": "inactive"}
{"smiles": "c1ccc(CN2CCC3(CCCc4ccccc43)CC2)cc1", "Potency": "inactive"}
{"smiles": "CC(=O)NCCc1c[nH]c2ccc(O)cc12", "Potency": "inactive"}
{"smiles": "Nc1ncnc2c1nc(Br)n2C1OC2COP(=O)(O)O[C@@H]2C1O", "note": "(stereo not given in full)", "Potency": "inactive"}
{"smiles": "O=C(O)Cc1c[nH]c2ccc(O)cc12", "Potency": "inactive"}
{"smiles": "Cn1c(=O)c2[nH]c(C3CCCC3)nc2n(C)c1=O", "Potency": "inactive"}
{"smiles": "CC1=C(/C=C/C(C)=C/C=C/C(C)=C\\C(=O)O)C(C)(C)CCC1", "Potency": "inactive"}
{"test_system": "not listed separately", "assay": "Primary qHTS for inhibitors of La Crosse Virus (LACV) - induced cell death in SH-SY5Y cells (AID 1508616);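 further: top concentration of the series differs between compounds; higher means more rescue of cells from virus-induced death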", "details": "SH-SY5Y LACV cytopathicity rescue, ATP luminescence, 6 d; series mostly up to 9.63 µM", "procedure,_shortened": "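Protection against LACV-induced cell death is scored in SH-SY5Y cells exposed to compounds and virus (0.01 MOI) for 6 days. Data normalized to virus-infected DMSO wells and virus-free DMSO wells.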"}
{"smiles": "CC(N)(Cc1ccc(O)cc1)C(=O)O", "note": "(stereo not given)", "Potency": "inactive"}
{"smiles": "CC(C)NCC(O)COc1ccc(CC(N)=O)cc1", "note": "(stereo not given)", "Potency": "inactive"}
{"smiles": "CC(O)C(O)[C@H]1CNc2nc(N)[nH]c(=O)c2N1", "note": "(stereo not given in full)", "Potency": "inactive"}
{"smiles": "Brc1c(Br)c(Br)c2[nH]cnc2c1Br", "Potency": "inactive"}
{"smiles": "c1ccc2c(c1)CCC[C@H]2Nc1nc2ccccc2[nH]1", "Potency": "inactive"}
{"smiles": "N[C@@H](CCC(=O)N[C@H](CSN=O)C(=O)NCC(=O)O)C(=O)O", "Potency": "inactive"}
{"smiles": "COc1ccc2c(c1)c(CC(=O)O)c(C)n2Cc1ccc(Cl)cc1", "Potency": "inactive"}
{"smiles": "CCCCC[C@H](CC(=O)NO)C(=O)N[C@H](C(=O)N1CCC[C@H]1CO)C(C)C", "Potency": "inactive"}
{"smiles": "CCCc1c(OCCCOc2ccc(OCC(=O)O)cc2)ccc(C(C)=O)c1O", "Potency": "inactive"}
{"smiles": "NC(C(=O)N[C@@H]1C(=O)N2C(C(=O)O)=C(Cl)CS[C@H]12)c1ccccc1", "note": "(stereo not given in full)", "Potency": "inactive"}
{"smiles": "CSC(N)=NCCC[C@H](N)C(=O)O", "Potency": "inactive"}
{"smiles": "COc1cccc(OC)c1OCCNCC1CSc2ccccc2O1", "note": "(stereo not given)", "Potency": "inactive"}
{"smiles": "N[C@@H](Cc1ccc(O)c(I)c1)C(=O)O", "Potency": "inactive"}
{"smiles": "N[C@@H](Cc1c[nH]c2ccccc12)C(=O)O", "Potency": "inactive"}
{"smiles": "COc1cc(C(O)CO)ccc1O", "note": "(stereo not given)", "Potency": "inactive"}
{"smiles": "C#CCn1c(=O)c2c(ncn2C)n(C)c1=O", "Potency": "inactive"}
{"smiles": "CC(C)Cn1c(=O)n(C)c(=O)c2[nH]cnc21", "Potency": "inactive"}
{"smiles": "Cn1cc(C(F)(F)F)nc1-c1ccc(OCC(O)CNCCOc2ccc(O)c(C(N)=O)c2)cc1", "note": "(stereo not given)", "Potency": "inactive"}
{"smiles": "NCCC1CCCC(CCN)N1", "note": "(stereo not given)", "Potency": "inactive"}
{"smiles": "CC(=O)NCCc1c[nH]c2ccc(O)cc12", "Potency": "inactive"}
{"smiles": "Nc1ncnc2c1nc(Br)n2C1OC2COP(=O)(O)O[C@@H]2C1O", "note": "(stereo not given in full)", "Potency": "inactive"}
{"smiles": "CC1=C(/C=C/C(C)=C/C=C/C(C)=C\\C(=O)O)C(C)(C)CCC1", "Potency": "inactive"}
